# Out of some 7,900 compounds screened, about 400 (5.1%) showed an effect of 50% or more. The sample as a whole holds a higher share of strong results than the screen did.
# Target: Parkinson's disease protein 7 (PARK7/DJ1) (human, UniProt Q99497)
# Assay: primary screen, percent inhibition; read as competition with a fluorescent probe by fluorescence polarization; higher = more effect of the substance
# Settings: 100 µM
# In short: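 Fluorescence-polarization probe displacement (JYQ-107, 20 nM final, 2 h) after 2 h preincubation of PARK7 (0.2 μM final) with each fragment at 100 μM final. Read-out ex/em 480/520 nm; remaining activity derived from FP signal loss relative to reference controls.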
# Sequence of Parkinson's disease protein 7 (PARK7/DJ1) (Q99497 whole entry, looked up): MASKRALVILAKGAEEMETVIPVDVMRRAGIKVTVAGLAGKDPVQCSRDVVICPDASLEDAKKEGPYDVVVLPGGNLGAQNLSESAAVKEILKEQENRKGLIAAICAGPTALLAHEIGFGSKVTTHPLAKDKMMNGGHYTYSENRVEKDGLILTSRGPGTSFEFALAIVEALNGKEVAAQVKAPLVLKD
row,SMILES,Inhibition % [%]
1,C=CC(=O)Nc1ccc2nc(C(F)(F)F)oc2c1,20.1
2,C=CC(=O)Nc1cccc(NC(C)=O)n1,-0.654
3,O=C(CCl)Nc1cc(C(F)(F)F)ccc1Cl,4.72
4,O=C(CCl)Nc1ccc(NC(=O)c2cccs2)cc1,28
5,CCn1ncnc1NS(=O)(=O)c1cccc(S(=O)(=O)F)c1,99
6,C=CC(=O)N[C@H]1C[C@H](c2ccccc2F)C1,10.2
7,NC(=O)CCN(C(=O)CCl)c1ccc(F)cc1,37.5
8,C=CC(=O)Nc1ccccc1N1CCNC(=O)C1,10.7
9,Cc1ccc(S(=O)(=O)F)nn1,65.4
10,COc1cccc(CN(C)C(=O)CCl)c1OC,74.5
11,C=CC(=O)N1CCC(OC)C(C)C1 (centres unmarked),4.37
12,CCN(CC)C(=O)Oc1ccc(N2CCCC2)cc1,-3.98
13,O=C1OCCC1Sc1nnc(C2CCCCC2)o1 (centres unmarked),66.7
14,O=C1CCN1c1ccc(O)cc1,5.37
15,O=C(CCl)COc1ccc(Cl)cc1,97.8
16,O=C1OCCC1Sc1ccc2ccccc2n1 (centres unmarked),-0.865
17,CC1CC(N2CC=C(c3ccc(F)cc3)CC2)C(=O)O1 (centres unmarked),5.18
18,O=C(CCl)N1CCC(C(=O)N2CCCCCC2)CC1,15.1
19,OC1(C2CO2)CCCC1 (centres unmarked),3.59
20,COc1ccc(NC(=O)CCl)c([N+](=O)[O-])c1,10.4
21,O=C(CCl)Nc1cccc(NC(=O)c2ccccc2)c1,7.84
22,NS(=O)(=O)c1ccc(NC(=O)CCl)cc1,69.2
23,C=CC(=O)Nc1ccc2sncc2c1,97.4
24,COc1ccccc1CS,1.46
25,Cc1nc(NS(=O)(=O)c2ccc(S(=O)(=O)F)cc2)no1,22.7

row,SMILES,Inhibition % [%]
1,N#Cc1cccnc1S,11.9
2,Cc1csc(C(C#N)=Cc2cccc3c2OCCCO3)n1,1.3
3,COC(=O)Cc1csc(NC(=O)CCl)n1,20.2
4,N#Cc1cccc(S(=O)(=O)F)c1,97.3
5,N#Cc1nnc(-c2ccccc2)s1,11.8
6,O=C(CCl)Nc1cc(Cl)ccc1-n1cncn1,11
7,C=CC(=O)NC1CCCN(c2ccc(F)cc2C)C1 (centres unmarked),6.65
8,N#Cc1ccc(C(=O)CCl)cc1,18.8
9,O=C(CCCl)Nc1cccc(Cl)c1,-0.704
10,C=CC(=O)N1CCOCC1CC(F)F (centres unmarked),17
11,Cc1cccc(NC(=O)CCl)c1,8.99
12,C=CC(=O)N(C)C1CCN(c2ncnc3ccccc23)CC1,16.8
13,CN(Cc1ccccc1Cl)C(=O)n1ccnc1,2.68
14,O=C(CCl)C1CCC(F)(F)CC1,96.8
15,C=CC(=O)Nc1ccccc1CN1CCOCC1,8.41
16,COc1ccc(Cl)cc1NC(=O)CCl,14.9
17,O=C(Cc1ccc2c(c1)COC2)Nc1cccc(S(=O)(=O)F)c1,97.6
18,CC(C)NC(=O)C(C#N)=Cc1cc(F)ccc1F,1.67
19,CCN(c1ccc(C(F)(F)F)c(C#N)n1)C1CCOC1 (centres unmarked),8.44
20,CCN(Cc1ccc(Br)s1)C(=O)CCl,12.9
21,C=CC(=O)N1CCCC(c2nc(C)c(C)s2)C1 (centres unmarked),6.18
22,Cc1ccc(OC2CCCC2)c(B(O)O)c1,2.59
23,COc1ccc(CN(C)C(=O)CCl)cc1,61.5
24,Nc1cc2ccccc2nc1S,52
25,Nc1cccc(OC2CC(=O)N2)c1 (centres unmarked),18.6

row,SMILES,Inhibition % [%]
1,CN(Cc1cccc(F)c1)C(=O)CCl,44.5
2,C=CC(=O)N1CCOC(c2ccc(C(F)(F)F)cc2)C1 (centres unmarked),1.86
3,O=c1[nH]c(-c2cccs2)no1,3.67
4,CCn1c(C)cc(C(=O)Cn2cnc(C#N)n2)c1C,0.239
5,O=C(CCl)NCC1CCOC1 (centres unmarked),8.14
6,Cc1cnc(=S)[nH]c1,8.44
7,O=C(CCl)NCc1cccs1,3.94
8,Nc1ccc(S(=O)(=O)F)cc1,5.99
9,O=C1CCc2cc(OCCCl)ccc2N1,6.21
10,NS(=O)(=O)c1ccc(CCNC(=O)CCl)cc1,17.2
11,Cc1c(C#N)c(S)nc2c1CCC2,15.1
12,O=C(CCl)Nc1ccccc1C(F)(F)F,11.7
13,N#CC(=Cc1ccc(N2CCOCC2)cc1)C(N)=O,12.7
14,COc1ccc(C(=O)CCl)cc1Cl,95.9
15,O=C(C1CCOCC1)N1CCC(CS(=O)(=O)F)CC1,20.1
16,O=C(CCl)Nc1cccc(I)c1,41
17,O=C(CCl)NCc1ccc(Cl)cc1,2.75
18,Cc1cc(C(=O)CCl)c(C)n1-c1ccon1,82.8
19,N#Cc1nccnc1N1CCc2c(F)ccc(F)c2C1,41
20,O=c1[nH]c(=O)n(CCC2OCCO2)cc1Cl,5.36
21,O=C(CCl)N1CCc2[nH]c3ccccc3c2C1,-3.49
22,O=c1[nH]nc(-c2ccco2)o1,50.5
23,O=S1(=O)C=CC(c2ccccc2)C1 (centres unmarked),12.1
24,O=C(O)c1nccnc1S,83.1
25,Cn1cc(NS(=O)(=O)c2ccc(S(=O)(=O)F)cc2)cn1,33

row,SMILES,Inhibition % [%]
1,COc1ccc2cc(CN(C)C(=O)CCl)ccc2c1,8
2,C=CC(=O)N1CCOC[C@@H]1CC(C)C,6.89
3,O=C(N1CCc2[nH]c3ccccc3c2C1)n1ccnc1,52.4
4,O=C(O)c1ccc(CS)cc1,17.3
5,O=c1oc2cc(OCC3CO3)ccc2c2c1CCC2 (centres unmarked),10.6
6,N#Cc1ccc(N2CCOC(c3cccs3)C2)cn1 (centres unmarked),4.98
7,O=S(=O)(F)c1ccc(S(=O)(=O)Nc2nccs2)cc1,64
8,Cc1ccc(-n2cnc(Cl)c2C#N)cc1,6.79
9,Cc1cc(NS(=O)(=O)C=Cc2ccccc2Cl)n(C)n1,8.51
10,CS(=O)(=O)OC1CCOC(c2ccncc2)C1 (centres unmarked),7.05
11,Cc1cc(NC(=O)CCl)no1,3.42
12,Cc1ccc(NC(=O)NC(=O)CCl)cc1,8.73
13,CC1(c2ccc(S(=O)(=O)F)cc2)OCCO1,6.74
14,N#CC(=Cc1ccc(-c2ccc(Cl)cc2Cl)o1)C(N)=O,3.17
15,CCN(CC)C(=O)c1ccc(NC(=O)CCl)cc1,43.2
16,O=S(=O)(F)c1ccc2cnccc2c1,86.1
17,O=C(C=Cc1nccs1)N1CCc2ccccc21,14.3
18,C=CC(=O)N1CCC(c2nccn2C)C1 (centres unmarked),5.02
19,Cn1nncc1B1OC(C)(C)C(C)(C)O1,6.79
20,C=CC(=O)N1CCN(S(=O)(=O)CC)C[C@H]1C,12.6
21,O=C(CCl)c1ccc(C(F)(F)F)cc1,12
22,COC(=O)c1cccc(NC(=O)CCl)c1,25.2
23,O=S(=O)(F)Cc1ccccc1,8.98
24,O=C(O)Cc1ccc(S(=O)(=O)F)cc1,89.7
25,C=CC(=O)NCCC1CCCCO1 (centres unmarked),2.29

row,SMILES,Inhibition % [%]
1,O=c1c2sccc2nc(S)n1CCCN1CCOCC1,1.46
2,Cc1cnccc1NS(=O)(=O)c1ccc(S(=O)(=O)F)cc1,18.9
3,COC(=O)c1ccc(CS(=O)(=O)F)cc1,7.95
4,Cc1nc(C2CC2)nc(S)c1C#N,2.7
5,CC1(C(=O)Nc2cccc(S(=O)(=O)F)c2)CCOCC1,83.4
6,C=CC(=O)NCc1ccc(C)s1,1.04
7,O=C(CCl)Nc1nc2c(F)c(F)c(F)cc2s1,-4.93
8,CC1(C)OB(c2cc(-c3ccccc3)co2)OC1(C)C,85.9
9,CC1CC(N2CCC(O)CC2)C(=O)O1 (centres unmarked),5.67
10,C=CC(=O)N1C[C@@]2(C)CS(=O)(=O)C[C@@]2(C)C1,5.67
11,OB(O)c1ccc(OCC(F)(F)F)cc1F,13
12,CSc1ccc(NC(=O)CCl)cc1,86
13,O=S(=O)(F)CCc1ccccc1,4.21
14,CC(C)c1ccc(CCNC(=O)CCl)cc1,22
15,O=C(CCl)c1ccc2[nH]c(=O)oc2c1,2.68
16,Cn1cc(NS(=O)(=O)C=Cc2ccccc2Cl)cn1,28.6
17,Cc1oncc1Cn1c(-c2ccncc2)noc1=O,59.3
18,C=CC(=O)NCC1CCC=CO1 (centres unmarked),6.04
19,N#Cc1ccc(NCC2CCN(CC(F)(F)F)C2)cn1 (centres unmarked),5.73
20,O=C1OCCC1Sc1ncnc2sccc12 (centres unmarked),6.21
21,CC(=O)N1CCc2sc(C(=O)CCl)cc2C1,73.5
22,CCOC(=O)C1CCCN(C(=O)CCl)C1 (centres unmarked),74.4
